Compounds without any hit were thinned out: in the full panel of roughly 79,000, 15% have a hit. Values without a mark were called inactive. Active and inactive are the calls of the source. No stated cut-off is given here; in the data, active means growth inhibition above about 70%; inactive means the rest.
Assay: NCI Yeast Anticancer Drug Screen. Data for the mec2-1 strain (AID 157)
Details: S. cerevisiae mec2-1 strain, hits give high values
Method: Growth inhibition of yeast strains with defined genetic alterations is measured as a screen for potential anti-cancer activity. Selected strains with alterations in DNA damage repair or cell cycle control were exposed to compounds and growth inhibition was measured relative to vehicle treated controls. The strain used in this assay is mec2-1

[1] = at 5.0 µM (retest, dose inferred, filed as 0.5)
[2] = at 50.0 µM (retest, dose inferred, filed as 5.0)

Row | SMILES | growth inhibition [1] | growth inhibition [2] | growth inhibition (at 50.0 µM)
1 | Nc1nc2ccccc2cc1C(=O)O | -49% | -47% | 19.3%
2 | CO/C(=N\N=C(/c1ccccc1)C(F)(F)F)c1ccncc1 | 0% | 58% | 62.6%
3 | O=C(Nc1ccc(Cl)cc1Cl)C1C(=O)OC2(CCCCC2)OC1=O | 38% | 98% (active) | 89.8% (active)
4 | O=C(CC(O)(C(F)(F)Cl)C(F)(F)Cl)CC(O)(C(F)(F)Cl)C(F)(F)Cl | 97% (active) | 100% (active) | 99.5% (active)
5 | CCCCCCN(CCCCCC)CCCCCC | -2% | -7% | 10.8%
6 | OC(OC/C(I)=C(/I)COC(O)C(Cl)(Cl)Cl)C(Cl)(Cl)Cl (configuration not stated) | 34% | 94% (active) | 96.9% (active)
7 | c1ccc([P+](C[P+](c2ccccc2)(c2ccccc2)c2ccccc2)(c2ccccc2)c2ccccc2)cc1 | 98% (active) | 100% (active) | 99.5% (active)
8 | CCCC/C(=C\c1cc(Cl)c(O)c(Cl)c1)C(=O)O | 2% | 79% (active) | 70.8% (active)
9 | Nc1ccc(C(=O)NN2C(=O)C(Cl)C2c2cc(Br)cc(Br)c2O)cc1 (configuration not stated) | -12% | 80% (active) | 94.2% (active)
10 | Cc1cc(Br)ccc1NC(=O)/C=C/C(=O)O | -24% | -5% | 4.25%
11 | O=C(O)C(c1ccccc1)c1ccc(-c2ccccc2)cc1 (configuration not stated) | -2% | 64% | 96% (active)
12 | COc1ccc(-c2c(-c3ccccc3)c(C)nc3[nH]c(=S)[nH]c(=S)c23)cc1OC | -2% | 58% | 92.8% (active)
13 | Cc1ccc(NC(=S)SCc2ccc(Cl)cc2)cc1C | -5% | 60% | 98.2% (active)
14 | CC(C)(C)NC(=S)N/N=C/c1ccccc1O | 25% | 73% (active) | 88.8% (active)

From PubChem BioAssay (NCI)
